Test results from PubChem BioAssay (Tox21).
Results filed as inconclusive are left out. Calls of active or inactive are those of the source. Unless noted, calls follow the shape of the dose curve; as a rule, active = well fitted curve in the direction sought with a large enough effect in the repeat runs; inconclusive = weak or mixed curves; inactive = no such curve, though single readings can be large; an effect the other way counts as inactive or inconclusive.

Assays:
[1] = target: Peroxisome proliferator-activated receptor delta (Homo sapiens) (UniProt Q03181); assay: qHTS assay to identify small molecule agonists of the peroxisome proliferator-activated receptor delta (PPARd) signaling pathway (AID 743212; calls by dose curve)
How it was run: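 GeneBLAzer UAS-bla HEK293H cells carrying a PPARδ construct were exposed to compounds at 37 °C. Beta-lactamase activity was read by FRET fluorescence after 2 h at room temperature with LiveBLAzer B/G substrate.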

[2] = qHTS assay to identify small molecule antagonists of the peroxisome proliferator-activated receptor delta (PPARd) signaling pathway - cell viability counter screen (AID 743213); also: nearly all actives have a fitted effect of over 50% in size
How it was run: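 Agonist-stimulated (L165041, 300 nM final) HEK293H PPARd UAS-bla cells are exposed to compounds for 17 h at 37 C, and ATP-based luminescence (CellTiter-Glo) from the same wells reports cytotoxicity.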

[3] = target: Peroxisome proliferator-activated receptor delta (Homo sapiens) (UniProt Q03181); assay: qHTS assay to identify small molecule antagonists of the peroxisome proliferator-activated receptor delta (PPARd) signaling pathway (AID 743215; active = well fitted inhibition curve with a large enough effect in the signal ratio in the repeat runs, not every such curve was filed as active; the % refers to the signal ratio; also: series mostly up to about 62 µM)
How it was run: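 HEK293H UAS-bla, PPARd; agonist L165041 300 nM final with cpd in DMSO; 37 C 17 h; FRET substrate, RT 2 h; fluorescence intensity.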

[4] = target: Bile acid receptor (Homo sapiens) (UniProt Q96RI1); assay: qHTS assay to identify small molecule antagonists of the farnesoid-X-receptor (FXR) signaling pathway (AID 743217; active = well fitted inhibition curve with a large enough effect in the signal ratio in the repeat runs, not every such curve was filed as active; the % refers to the signal ratio)
How it was run: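 GeneBLAzer FXR-UAS-bla HEK 293T, CDCA-stimulated (50 uM final). Compound treatment 16 h, 37 °C. Detection: beta-lactamase cleavage of B/G FRET substrate, fluorescence.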

[5] = qHTS assay to identify small molecule agonists of the farnesoid-X-receptor (FXR) signaling pathway - cell viability counter screen (AID 743218); also: nearly all actives have a fitted effect of over 45% in size
How it was run: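 Parallel cytotoxicity test: compound-treated (16 h, 37 C) HEK 293T FXR-bla reporter cells were lysed with CellTiter-Glo and luminescence recorded.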

[6] = target: Bile acid receptor (Homo sapiens) (UniProt Q96RI1); assay: qHTS assay to identify small molecule agonists of the farnesoid-X-receptor (FXR) signaling pathway (AID 743220; active = well fitted activation curve with a large enough effect in the signal ratio in the repeat runs, not every such curve was filed as active; the % refers to the signal ratio)
How it was run: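 Beta-lactamase reporter under UAS control in GeneBLAzer FXR HEK 293T cells (5000/well) measured with LiveBLAzer FRET substrate after 2 h at room temperature. Compound exposure lasted 16 h at 37C.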

[7] = qHTS assay to identify small molecule antagonists of the farnesoid-X-receptor (FXR) signaling pathway - cell viability counter screen (AID 743221; active = well fitted cell-killing curve with a large enough effect in the repeat runs, not every such curve was filed as active; also: nearly all actives have a fitted effect of over 50% in size)
How it was run: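 Luminescence from CellTiter-Glo measures cytotoxicity in GeneBLAzer FXR-UAS-bla HEK 293T cells. Cells were exposed to compounds with 50 uM chenodeoxycholic acid (final) for 16 h at 37 C, in wells also used for the reporter readout.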

[8] = qHTS assay to identify small molecule agonists of the vitamin D receptor (VDR) signaling pathway - cell viability counter screen (AID 743224); also: series mostly up to about 63 µM; nearly all actives have a fitted effect of over 50% in size
How it was run: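 Plated VDR-bla cells (4 h, 37C) received compound, incubated 16 h, then LiveBLAzer substrate 2 h RT; CellTiter-Glo added afterwards, luminescence read at 30 min.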

[9] = target: Vitamin D3 receptor (Homo sapiens) (UniProt P11473); assay: qHTS assay to identify small molecule agonists of the vitamin D receptor (VDR) signaling pathway (AID 743222; calls by dose curve)
How it was run: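 In VDR-bla cells, compound-induced beta-lactamase expression is quantified by FRET substrate fluorescence. Treatment lasts 16 h at 37C; substrate develops 2 h at room temperature.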

[10] = target: Vitamin D3 receptor (Homo sapiens) (UniProt P11473); assay: qHTS assay to identify small molecule antagonists of the vitamin D receptor (VDR) signaling pathway (AID 743223; active = well fitted inhibition curve with a large enough effect in the signal ratio in the repeat runs, not every such curve was filed as active; the % refers to the signal ratio)
How it was run: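 Antagonist mode uses 1alpha,25-dihydroxyvitamin D3 at 3 nM final as stimulus. VDR-bla cells receive compounds in DMSO, incubate 16 h at 37C, then a beta-lactamase FRET substrate for 2 h at room temperature before fluorescence measurement.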

Measured: outcome

Sequence of Peroxisome proliferator-activated receptor delta (Homo sapiens) (Q03181 whole entry, looked up): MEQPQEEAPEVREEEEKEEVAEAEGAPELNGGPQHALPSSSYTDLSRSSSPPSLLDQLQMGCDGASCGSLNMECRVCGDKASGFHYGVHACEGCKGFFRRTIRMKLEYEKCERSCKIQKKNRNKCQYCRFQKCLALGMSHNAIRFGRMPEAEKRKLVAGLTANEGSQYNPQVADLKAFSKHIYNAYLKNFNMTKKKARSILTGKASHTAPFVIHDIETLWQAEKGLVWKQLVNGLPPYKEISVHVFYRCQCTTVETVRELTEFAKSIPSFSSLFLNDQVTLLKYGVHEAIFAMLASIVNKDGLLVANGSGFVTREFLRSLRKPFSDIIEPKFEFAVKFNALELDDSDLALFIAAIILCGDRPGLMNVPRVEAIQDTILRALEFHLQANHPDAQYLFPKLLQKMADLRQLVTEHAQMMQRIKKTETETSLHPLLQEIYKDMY
Sequence of Bile acid receptor (Homo sapiens) (Q96RI1 whole entry, looked up): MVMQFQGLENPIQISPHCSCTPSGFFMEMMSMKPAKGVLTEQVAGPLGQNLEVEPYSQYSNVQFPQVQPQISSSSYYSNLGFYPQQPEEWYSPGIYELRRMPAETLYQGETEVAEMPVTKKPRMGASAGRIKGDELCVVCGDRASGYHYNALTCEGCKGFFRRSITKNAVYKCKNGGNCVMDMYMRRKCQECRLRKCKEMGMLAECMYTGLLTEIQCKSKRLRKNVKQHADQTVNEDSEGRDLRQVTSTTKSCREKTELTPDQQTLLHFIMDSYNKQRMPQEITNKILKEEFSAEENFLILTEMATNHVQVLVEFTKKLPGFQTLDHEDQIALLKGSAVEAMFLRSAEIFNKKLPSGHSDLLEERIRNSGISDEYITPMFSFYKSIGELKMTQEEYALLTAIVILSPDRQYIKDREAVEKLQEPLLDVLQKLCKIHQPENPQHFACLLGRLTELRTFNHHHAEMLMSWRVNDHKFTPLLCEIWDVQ
Sequence of Vitamin D3 receptor (Homo sapiens) (P11473 whole entry, looked up): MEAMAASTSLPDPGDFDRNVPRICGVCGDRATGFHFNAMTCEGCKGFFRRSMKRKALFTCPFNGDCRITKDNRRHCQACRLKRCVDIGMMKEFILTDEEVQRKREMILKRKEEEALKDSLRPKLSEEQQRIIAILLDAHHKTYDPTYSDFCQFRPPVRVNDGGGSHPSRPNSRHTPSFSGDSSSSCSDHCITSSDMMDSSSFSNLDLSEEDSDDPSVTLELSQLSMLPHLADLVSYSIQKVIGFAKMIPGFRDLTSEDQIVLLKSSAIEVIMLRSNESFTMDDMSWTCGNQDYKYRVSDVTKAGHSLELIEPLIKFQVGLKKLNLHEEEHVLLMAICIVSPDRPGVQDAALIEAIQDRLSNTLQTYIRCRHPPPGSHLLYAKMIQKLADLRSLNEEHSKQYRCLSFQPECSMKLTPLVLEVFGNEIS

CC(C)(C)c1ccc(-c2ccc(C(C)(C)C)cc2)cc1
inactive: [1] | [2] | [3] | [4] | [5] | [6] | [7] | [8]

CC(=O)C1CCCCC1=O (stereo unspecified)
inactive: [1] | [2] | [3] | [4] | [5] | [6] | [7] | [9] | [10] | [8]

CC(C)c1ccc2ncccc2c1
inactive: [1] | [2] | [3] | [4] | [5] | [6] | [7] | [8]

CC(C)CC(C)(N)C#N (stereo unspecified)
inactive: [1] | [2] | [3] | [4] | [6] | [7] | [9] | [8]

NC(=O)N[C@@H](CCC(=O)O)C(=O)O
inactive: [1] | [2] | [3] | [4] | [5] | [6] | [7] | [9] | [10] | [8]

CCCCc1nc(Cl)c(CO)n1Cc1ccc(-c2ccccc2-c2nn[nH]n2)cc1
inactive: [1] | [2] | [3] | [4] | [5] | [6] | [7] | [8]

CC(CC=O)CC(C)(C)C (stereo unspecified)
inactive: [1] | [2] | [3] | [4] | [5] | [6] | [9] | [10] | [8]

CC(C)(C)C(=O)Oc1ccc(S(=O)(=O)Nc2ccccc2C(=O)NCC(=O)O)cc1
inactive: [1] | [2] | [3] | [4] | [6] | [7] | [9] | [10] | [8]

[K+]
inactive: [1] | [2] | [3] | [4] | [5] | [6] | [7] | [9] | [8]

CN(C)C(=O)Oc1cccc([N+](C)(C)C)c1
inactive: [1] | [2] | [3] | [4] | [6] | [7] | [9] | [10] | [8]

Cc1ccc(C(=O)c2ccccc2)cc1
inactive: [1] | [2] | [3] | [4] | [5] | [6] | [7] | [9] | [10] | [8]

CCOCC(C)O (stereo unspecified)
inactive: [1] | [2] | [3] | [4] | [5] | [6] | [7] | [9] | [8]

C[N+]1(CC2COC(c3ccccc3)(c3ccccc3)O2)CCCCC1 (stereo unspecified)
inactive: [1] | [2] | [3] | [4] | [5] | [6] | [7] | [8]

CC(=O)c1ccc2ccccc2c1
inactive: [1] | [2] | [3] | [4] | [5] | [6] | [7] | [9] | [10] | [8]

O=C(O)c1cn(C2CC2)c2cc(N3CCNCC3)c(F)cc2c1=O
inactive: [1] | [2] | [3] | [4] | [5] | [6] | [7]

CC(=O)Nc1ccc(OCC(O)CNC(C)C)cc1 (stereo unspecified)
inactive: [1] | [2] | [3] | [4] | [5] | [6] | [7] | [9] | [10] | [8]

C=C(C)C(=O)OCC(O)CO (stereo unspecified)
inactive: [1] | [2] | [3] | [4] | [5] | [6] | [7] | [9] | [10] | [8]

O=Cc1cccc(Br)c1
inactive: [1] | [2] | [3] | [4] | [5] | [6] | [7] | [9] | [10] | [8]

CC12CCC(C(=O)C1=O)C2(C)C (stereo unspecified)
inactive: [1] | [2] | [3] | [4] | [5] | [6] | [7] | [9] | [10] | [8]

CCC(C)(CCCC(C)C)OC(C)=O (stereo unspecified)
inactive: [1] | [2] | [3] | [4] | [5] | [6] | [7] | [9] | [10] | [8]

C[N+]1(C)CCCC(OC(=O)C(O)(c2ccccc2)c2ccccc2)C1 (stereo unspecified)
inactive: [1] | [2] | [3] | [4] | [5] | [6] | [7] | [9] | [10] | [8]

CC(N)C12CC3CC(CC(C3)C1)C2 (stereo unspecified)
inactive: [1] | [2] | [3] | [4] | [5] | [6] | [7] | [9] | [8]

CC(=O)N1C[C@H](O)C[C@H]1C(=O)O
inactive: [1] | [2] | [3] | [4] | [5] | [6] | [9] | [10] | [8]

C=C(C)C(=O)OCC1CCCO1 (stereo unspecified)
inactive: [1] | [2] | [3] | [4] | [5] | [6] | [7] | [9] | [10] | [8]

NC(=O)Cc1cccc2ccccc12
inactive: [1] | [2] | [3] | [4] | [5] | [6] | [7] | [8]

CC1=CC(=O)[C@H]2C[C@@H]1C2(C)C
inactive: [1] | [2] | [3] | [4] | [5] | [6] | [7] | [9] | [10] | [8]

CC(=O)c1cnccn1
inactive: [1] | [2] | [3] | [4] | [5] | [6] | [9] | [10] | [8]

CC(C)C[C@@H](N)C(=O)O
inactive: [1] | [2] | [3] | [4] | [6] | [7] | [9] | [10] | [8]

COC(=O)Nc1ccc(Cl)c(Cl)c1
inactive: [1] | [2] | [3] | [4] | [6] | [7] | [9] | [8]

Cc1cccc(C)c1NC(=O)CC12CCCN1CCC2
inactive: [1] | [2] | [3] | [4] | [5] | [6] | [7] | [8]

COc1cc(C)nc(-n2nc(C)cc2OC)n1
inactive: [1] | [2] | [3] | [4] | [5] | [8]

C=COC(=O)C(C)(CC)CCC(C)C (stereo unspecified)
inactive: [1] | [2] | [3] | [4] | [5] | [6] | [9] | [8]

Nc1ccn([C@@H]2O[C@H](CO)[C@@H](O)C2O)c(=O)n1 (stereo partly specified)
inactive: [1] | [2] | [3] | [4] | [5] | [6] | [7] | [9] | [8]

c1ccc(CCc2ccccc2)cc1
inactive: [1] | [2] | [3] | [4] | [5] | [6] | [7] | [9] | [10] | [8]

CN1C(C)(C)CC(O)CC1(C)C
inactive: [1] | [2] | [3] | [4] | [5] | [6] | [7] | [9] | [10] | [8]

CC1=NN(c2cc(S(=O)(=O)O)ccc2Cl)C(=O)C1N=Nc1ccccc1 (stereo unspecified)
inactive: [1] | [2] | [3] | [4] | [5] | [6] | [9] | [10] | [8]

CC(C)(C)C(=O)c1ccccc1
inactive: [1] | [2] | [3] | [4] | [5] | [6] | [7] | [9] | [10] | [8]

CC(C)(C#N)Nc1nc(Cl)nc(NC2CC2)n1
inactive: [1] | [2] | [3] | [4] | [5] | [6] | [7] | [9] | [8]

CCN(CC#N)c1cccc(C)c1
inactive: [1] | [2] | [3] | [5] | [7] | [9] | [10] | [8]

Cc1onc(-c2c(Cl)cccc2Cl)c1C(=O)Cl
inactive: [1] | [2] | [3] | [5] | [7] | [9] | [8]

O=C(O)c1cc(C(=O)O)cc(C(=O)O)c1
inactive: [1] | [2] | [3] | [5] | [7] | [9] | [10] | [8]

Nc1ccn([C@@H]2O[C@H](CO)[C@@H](O)[C@@H]2O)c(=O)n1
inactive: [1] | [2] | [3] | [5] | [6] | [9] | [10] | [8]

OCCc1ccccn1
inactive: [1] | [2] | [3] | [5] | [7] | [9] | [10] | [8]

COc1ccccc1OCC1CNC(=O)O1 (stereo unspecified)
inactive: [1] | [2] | [3] | [5] | [7] | [9] | [10] | [8]

c1coc(CNc2ncnc3nc[nH]c23)c1
inactive: [1] | [2] | [3] | [5] | [7] | [9] | [10] | [8]

CCOc1c(N2CCOCC2)cnn(C)c1=O
inactive: [1] | [2] | [3] | [5] | [7] | [9] | [10] | [8]

NC(CCC(=O)O)C(=O)O (stereo unspecified)
inactive: [1] | [2] | [3] | [5] | [7] | [9] | [8]

CCCCCCCCCCCCCCCCCCO
inactive: [1] | [2] | [3] | [5] | [7] | [9] | [10] | [8]

CCOC(=O)COC(=O)c1ccccc1C(=O)OCC
inactive: [1] | [2] | [3] | [5] | [7] | [9] | [10] | [8]

CC(C)C(=O)OC(=O)C(C)C
inactive: [1] | [2] | [3] | [5] | [7] | [9] | [8]
